Assay results reported in PubChem BioAssay AID488789 (Broad Institute, 2010).
Potency and affinity values are given separately. Results filed as inconclusive are left out. The source made the active and inactive calls.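 The calls were made as follows: active = samples whose fitted half-maximal inhibition concentration is no more than ten times the top valid dose tested; inconclusive = flat response between -70 and -30, or invalid curve fit; inactive = flat within 30 of zero, potency above limit, or signal rising.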

The compounds below were run against Trypsin (Sus scrofa) (UniProt P00761) (assay: porcine trypsin inhibitors, dose response, selectivity assay for Rce1 protease inhibitor project, biochemical, quenched peptide fluorescence, cherry-pick (AID 488789;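 also: more negative means stronger trypsin inhibition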)). Conditions: quenched peptide cleavage fluorescence; series mostly up to 10 µM.
Trypsin (Sus scrofa), sequence (P00761 whole entry, looked up): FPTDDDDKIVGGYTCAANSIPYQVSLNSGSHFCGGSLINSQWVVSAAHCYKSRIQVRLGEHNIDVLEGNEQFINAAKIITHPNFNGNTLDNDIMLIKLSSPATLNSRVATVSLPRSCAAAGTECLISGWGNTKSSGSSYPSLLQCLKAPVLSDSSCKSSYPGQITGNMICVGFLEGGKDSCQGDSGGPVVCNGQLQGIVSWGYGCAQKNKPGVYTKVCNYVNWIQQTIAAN

outcome, inactive:
Clc1ccc(CN2CCc3c([nH]c4ccccc34)C2)cc1Cl
CC(=O)c1c(C)oc2ccc(NS(=O)(=O)c3ccc(C(=O)O)cc3)cc12
Oc1c(N=NC(=S)Nc2ccccc2F)c2ccccc2n1Cc1ccccc1Cl
CCN(CC)CCN(C(=O)c1ccc2ccccc2c1)c1nc2cc3c(cc2s1)OCO3
CC(NC(=O)/C(C#N)=C/c1ccc(Cl)c([N+](=O)[O-])c1)c1ccccc1 (configuration not stated)
Cc1cc(C)n(-c2nc3ccccc3c(=O)n2OCC(=O)N(C)C)n1
CC(=O)NN1C(=O)c2ccccc2NC1c1ccccc1 (configuration not stated)
CN(C)CCN(C(=O)c1ccc2ccccc2c1)c1nc2ccc(Br)cc2s1
COc1ccc([N+](=O)[O-])cc1CSc1ccccn1
CC(C)N1CCN(S(=O)(=O)c2ccc3ccccc3c2)CC1
CC(C)[C@H](NC(=O)OCc1ccccc1)C(=O)OCC(=O)Nc1c(F)cccc1F
CCC(COC)NC(=O)CCc1nnc(Cc2cccc(C(F)(F)F)c2)o1 (configuration not stated)
CCOc1cccc(-c2c(C(=O)N/N=C/c3cccs3)nnn2-c2nonc2N)c1
CCOC(=O)C1CCCN(S(=O)(=O)c2cc3[nH]c(=O)c(=O)[nH]c3cc2C)C1 (configuration not stated)
CCOc1ccc(-c2nc(CCl)cs2)cc1OC
O=C(c1cnc2n(c1=O)CCS2)N1CCN(C(c2ccccc2)c2ccc(Cl)cc2)CC1 (configuration not stated)
CCn1nnnc1SCC(=O)Nc1nc(C)c(C)s1
CC(CCc1ccccc1)NCC(O)c1ccc(O)c(C(N)=O)c1 (configuration not stated)
Cc1ccc(OCCn2c3ccccc3n3nc(C)c(=O)nc23)cc1
Cc1cc(C)cc(Nc2nc(-c3ccc(S(=O)(=O)N4CCCC4)cc3)cs2)c1
CC(=O)N[C@@H](C)c1nc2ccccc2n1CCCN1CCN(c2nc(-c3ccc(C)cc3)cs2)CC1
CS(=O)(=O)Nc1ccccc1C(=O)NC1CC2CCC1C2 (configuration not stated)
NCCCn1c(C(=O)c2cc(Cl)c(N)c(Cl)c2)c2ccc(C(F)(F)F)cc2[n+]1[O-]
Cc1ccc2c(C)c(C(=O)N(Cc3ccc(F)cc3)C3CCS(=O)(=O)C3)oc2c1 (configuration not stated)
O=C(Nc1ccc(S(=O)(=O)Nc2ccccc2)cc1)C1COc2ccccc2O1 (configuration not stated)
CCCCOc1ccc(Cc2c(COCC)[nH]c(=S)[nH]c2=O)cc1
COc1ccc(C2Nc3ccccc3C(=O)N2Cc2ccccc2)cc1COc1ccccn1 (configuration not stated)
CC1(C)CC2CC(C)(CN2S(=O)(=O)c2ccc(N)cc2)C1 (configuration not stated)
Cc1cc(C(=O)N/N=C/c2c3ccccc3cc3ccccc23)n[nH]1
CN1CCN(Cc2c(C(=O)N/N=C/c3cccc(Br)c3)nnn2-c2nonc2N)CC1
COc1ccc(OC)c(Cc2nnc(CCC(=O)N3CCN(C4CCCC4)CC3)o2)c1
CCCCNC(=S)NNC(=O)CCn1cc(C)cn1
Cc1ccc(-c2nc(Nc3ccc(N4CCOCC4)cc3)c3ccccc3n2)cc1
COCc1cc(C)n(CC(=O)NCc2ccccc2)c(=O)c1C#N
CC(C)c1ccc(NC(=O)COc2nncc3ccccc23)cc1
CCCCOC(=O)Nc1nc(C)c(C(=O)OCC)s1
Cc1cccc(N2C(=O)c3cccc4c(N5CCCCC5)c([N+](=O)[O-])cc(c34)C2=O)c1C
